Lassa entry inh: inhibitors of Lassa virus binding or cell entry. actives 1.2% (n = 300,000). AID 540256. Potency, µM (titrated, usually from 37.9 µM), actives largely listed as inhibitors. Lassa virus pseudotype entry inhibition, cell reporter; calls by dose curve; tested in HEK293 cells; note: nearly all actives have a fitted effect of over 50% in size
FMDV antiviral: blocks foot and mouth disease virus; AID 1159524; Potency, µM (titrated, usually from 57.9 µM), usual class: inhibitors; actives 1.2% (n = 410,000); FMDV antiviral cell-based qHTS; calls by dose curve; tested in HEK293T cells; note: read-out not given here; nearly all actives have a fitted effect of over 45% in size
MARV entry inh: Marburg virus entry inhibition | actives 1.8% (n = 300,000) | AID 540276 | Potency, µM (highest dose often 37.8 µM), usual class: inhibitors | Marburg virus pseudotyped entry inhibition, cell reporter; calls by dose curve; tested in HEK293 cells
HCMV inh: human cytomegalovirus inhibition. HFF cells, HCMV-luciferase reporter, 72 h; active compounds read low. activity change, negative = inhibition, % at 57.5 µM. actives 4.5% (n = 410,000). AID 1259415; in the data active = activity change below about -60%; inconclusive = no clear call, values can overlap the other calls; inactive = above about -39%
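HFF cells seeded 16 h at 37C, treated with compounds, infected with luciferase-reporter HCMV at MOI 1 PFU/cell; luciferase read at 72 h post infection, normalized to buffer-only and Salinomycin controls.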
Each line names hits and unclear results; the compound was inactive in the other large screens; ! = not confirmed by another sample. Only some compounds are listed: those with a hit (about 6.2% of all), similar ones and a draw of the others.

CCn1c(C)nc2cc(OC)ccc21	HCMV inh inconclusive
CCOc1ccccc1N(CC)C(=O)c1noc2c1COc1ccc(C)cc1-2	none (no result: MARV entry inh)
NS(=O)(=O)c1ccc(CCNc2nn3c(-c4ccc(F)c(Cl)c4)cnc3s2)cc1	FMDV antiviral inconclusive, HCMV inh -75 (no result: Lassa entry inh, MARV entry inh)
C[C@@H](C(=O)NCc1ccco1)N1C(=O)N2CCc3c([nH]c4ccccc34)[C@@]2(C)C1=O	FMDV antiviral inconclusive (no result: Lassa entry inh, MARV entry inh)
O=C1CCCC/C1=C/Nc1cccc(C(F)(F)F)c1	none
COc1ccc(-c2c(C#N)c(N)nc3c2CCc2ccccc2-3)cc1OC	Lassa entry inh inconclusive, FMDV antiviral 16µM, MARV entry inh 23µM
Cc1ccc(CNC(=O)[C@H](C)NC(=O)C2CCN(C(=O)[C@@H](N)CC(C)C)CC2)cc1	none (no result: Lassa entry inh, MARV entry inh)
Cc1ccc(C)c(C(=O)COc2ccc(C)nc2[N+](=O)[O-])c1	MARV entry inh inconclusive
COc1ccc(NCc2cc3cc4c(cc3n(CC(=O)Nc3cc(C)ccc3C)c2=O)OCCO4)cc1	HCMV inh -73 (no result: MARV entry inh)
COc1ccc(/C=C/C(=O)c2cc(F)ccc2OC(=O)c2ccccc2)cc1OC	Lassa entry inh inconclusive, FMDV antiviral 28.2µM, MARV entry inh inconclusive, HCMV inh -96.6
COc1cc2c(c(OC)c1OC)-c1ccc(O)c(=O)cc1[C@@H](NC(C)=O)CC2	none (no result: Lassa entry inh, MARV entry inh)
COc1ccc(CNC(=O)c2nc(SCc3ccc(C)cc3)ncc2Cl)cc1	Lassa entry inh inconclusive, HCMV inh -69.6
O=C(Nc1nc(-c2cccs2)cs1)c1cccc(S(=O)(=O)N2CCCCC2)c1	MARV entry inh inconclusive
CC1CCN(C(=O)CSc2ccc(-c3ccc(F)cc3)nn2)CC1	Lassa entry inh inconclusive, FMDV antiviral inconclusive
O=C(OC(C(=O)Nc1ccc([N+](=O)[O-])cc1Br)c1ccccc1)c1ccccc1 (stereo not drawn)	MARV entry inh 3.5µM
O=C(Nc1ccc(F)cc1)Nc1cccc(Br)c1	HCMV inh -88 (no result: Lassa entry inh, MARV entry inh)
N#C/C(=C(/O)c1ccc([N+](=O)[O-])cc1)c1nnc2n1CCCCC2	none
CCn1cc(C(=O)NCCc2ccc(Cl)cc2)c(=O)c2cc(S(=O)(=O)N3CCCCCC3)ccc21	none
c1cncc(-c2nnc(-c3cccnc3)nn2)c1	Lassa entry inh inconclusive, FMDV antiviral inconclusive, MARV entry inh inconclusive
O=C1CCC[C@@H]2[C@H](Cc3ccccc3)[C@@H](O)C[C@@H]3CCN1[C@@H]32	none (no result: Lassa entry inh, MARV entry inh)
CCn1cc(C(=O)O)c(=O)c2cc(F)c(N3CCN(S(=O)(=O)c4ccc(Br)cc4)CC3)cc21	none (no result: Lassa entry inh, FMDV antiviral, HCMV inh)
CC(=O)Nc1ccc(NC(=O)CSc2nncn2C)cc1	none
CC1=Nc2cc(C(=O)N3CCCC3)ccc2Sc2c(C)ccc(C)c21	HCMV inh -100 (no result: Lassa entry inh, MARV entry inh)
NC(=S)NN=C(Cc1ccccc1)Cc1ccccc1	Lassa entry inh inconclusive, FMDV antiviral inconclusive, MARV entry inh inconclusive, HCMV inh -70.2
CCOC(=O)CCC(NC(=O)CCC(=O)NC(CCC(=O)OCC)C(=O)OCC)C(=O)OCC (stereo not drawn)	none
CCSc1nc2ccccc2n1C(=O)/C=C/c1ccc(OC)c(OC)c1	Lassa entry inh 6.3µM, FMDV antiviral 20µM, MARV entry inh inconclusive, HCMV inh -100
CCN1CCN(CCCNC(=O)C2c3ccccc3C(=O)N(c3ccc(OC)cc3)C2c2ccc(OC)cc2)CC1 (stereo not drawn)	MARV entry inh inconclusive, HCMV inh -62
CCc1ccccc1NC(=S)NCCSc1ccc(Cl)cc1	Lassa entry inh inconclusive, MARV entry inh inconclusive, HCMV inh -87.7
CC(C)c1ccc(NC(=O)N2CCOCC2)cc1	none (no result: Lassa entry inh, MARV entry inh)
Cc1c(C)n(CCc2ccccc2)c2ncnc(NCCCN(C)C)c12	MARV entry inh 8.9µM, HCMV inh inconclusive
NCCCS(=O)(=O)O	Lassa entry inh inconclusive, MARV entry inh 8.2µM!, HCMV inh inconclusive
O=C(O)c1ccc(C(=O)c2ccc3c(c2)C(=O)N(Cc2ccco2)C3=O)cc1	none
CCOc1ccccc1CNC(=O)C(C)n1nc(C)c2c(C)n(-c3ccccc3)nc2c1=O (stereo not drawn)	FMDV antiviral inconclusive, MARV entry inh inconclusive, HCMV inh inconclusive
COC(=O)C(Cc1c[nH]c2ccccc12)NC(=O)CNC(C)=O (stereo not drawn)	none
COc1ccc(C(=O)c2sc(NC(C)C)nc2N)cc1OC	HCMV inh inconclusive
CC(=O)N1CCCc2cc(S(=O)(=O)N3CCCC(C(=O)NCc4ccc(C)cc4)C3)ccc21 (stereo not drawn)	Lassa entry inh inconclusive, FMDV antiviral inconclusive, HCMV inh -72! (no result: MARV entry inh)
COc1ccc(N(CC(=O)Nc2ccc3c(c2)OCCO3)S(=O)(=O)c2cccnc2)cc1	none (no result: Lassa entry inh, HCMV inh)
CC(=O)C[C@@H]1OC[C@H](Cc2ccccc2)N1S(=O)(=O)c1ccc(C)cc1	none (no result: Lassa entry inh, MARV entry inh)
COc1cccc2c1C(=O)c1c(O)c3c(c(O)c1C2=O)C[C@@](O)(C(=O)CO)C[C@@H]3OC1CC(N)C(O)C(C)O1 (stereo partly drawn)	Lassa entry inh inconclusive, MARV entry inh 0.5µM, HCMV inh -99
Cc1ccc(SCc2cc(=O)[nH]c(N3CCN(Cc4ccc5c(c4)OCO5)CC3)n2)cc1	HCMV inh -63
Cc1ccc(NC(=O)C(Nc2ccccc2)c2ccccc2)cc1 (stereo not drawn)	none
C[C@H](NC(=O)c1ccco1)C(=O)Nc1cccc([N+](=O)[O-])c1	none
NC(=O)c1nnn(Cc2cc(Cl)c(C(=O)c3ccc(Cl)cc3)c(Cl)c2)c1N	FMDV antiviral inconclusive, HCMV inh -91 (no result: Lassa entry inh, MARV entry inh)
Cc1cccc(NC(=S)NCCSc2ccc(Cl)cc2)c1	MARV entry inh inconclusive
N#Cc1ccc(NC(=O)Nc2ccc(Cl)cc2)cc1	Lassa entry inh inconclusive, FMDV antiviral inconclusive, MARV entry inh inconclusive, HCMV inh -101
CN(Cc1ccccc1F)c1nc(-c2cccnc2)nc2ccccc12	Lassa entry inh inconclusive, FMDV antiviral inconclusive, MARV entry inh inconclusive
Cc1noc(/C=C/c2cccs2)c1S(=O)(=O)N1CCC(C(=O)Nc2ccc(F)c(Cl)c2)CC1	FMDV antiviral inconclusive, HCMV inh -73.4
CCN(CC)CCn1c2c(c(SCC(=O)Nc3nc(C)cs3)nc1=O)CCCC2	MARV entry inh inconclusive, HCMV inh -80.3
CCOC(=O)C(NC(C)=O)C(OC(C)=O)c1cccc(N(CCCl)CCCl)c1 (stereo not drawn)	Lassa entry inh inconclusive, MARV entry inh inconclusive, HCMV inh -64
Cc1ccc(NC(=O)c2csc(-c3ccccc3)c2C)cc1	Lassa entry inh 6.5µM, FMDV antiviral inconclusive, MARV entry inh 13µM
CN(C)CCC(c1ccc(Cl)cc1)c1ccccn1 (stereo not drawn)	MARV entry inh 2.8µM!
Cc1cc(C)cc(NC(=O)N2CCC(CN3CCOCC3)CC2)c1	none (no result: MARV entry inh)
Cc1cccc(NC(=S)N(CCCN(C)C)Cc2cc3cc4c(cc3[nH]c2=O)OCO4)c1	Lassa entry inh inconclusive, MARV entry inh inconclusive
COc1ccc(/C=N/NC(=O)c2cccc(Br)c2)cc1Cn1cc(Cl)cn1	Lassa entry inh inconclusive, FMDV antiviral inconclusive, MARV entry inh 7.1µM
Cc1cc(=O)n2[nH]cc(-c3ccccc3)c2n1	MARV entry inh inconclusive
